Source: PubChem BioAssay AID2810 (NMMLSC, 2010)
The whole screen tested about 1,200 compounds, of which about 65 (5%) were called active.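 Rule for the calls: active = at either tested dose, response and 90th-percentile vesicle-stain brightness of CD8 cells under set limits and under 9% cells vesicle-bound; inactive = the rest.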 For the sample, actives were picked, then their nearest neighbours and some compounds at random.

Experiment: modulators of CD8 T cell-vesicle binding, confirmation, cherry-picked primary hits, two concentrations (AID 2810);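 note: lower values mean blocking of vesicle binding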;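 for percent response (vesicle binding): ratio of mean FL2 vesicle stain of CD8+ cells to that row's control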
Settings: 2C CD8+ T cell-vesicle binding, flow cytometry; for double positive events: CD8+/vesicle+ events
[1] = at 15.4 µM, stronger effect = lower value

Structure (SMILES) | double positive events (at 7.7 µM) | double positive events [1] | percent response (vesicle binding) [1] | percent response (vesicle binding) (response, at 7.7 µM)
O=C(NCC(=O)N1CCN(C(=O)c2ccccc2)CC1)c1ccccc1 | 13.6% | 10.6% | 148% (inactive) | 158%
CCCCNC(=O)c1cnc2n(c1=O)CCS2 | 38.7% | 14.7% | 184% (inactive) | 399%
CCCc1nnc(NC(=O)CCC(=O)N2CCC(Cc3ccccc3)CC2)s1 | 11.7% | 25.7% | 200% (inactive) | 291%
C=CCn1c(C)cc(-c2csc(NCC)n2)c1C | 11.2% | 24.9% | 196% (inactive) | 160%
CCOc1ccc(CCNC(=O)CCc2nnc3ccc(N4CCCC4)nn23)cc1OCC | 6.3% | 20% | 239% (inactive) | 150%
Cc1ccc(NC(=O)C2CCCO2)cc1[N+](=O)[O-] (stereo unspecified) | 25.5% | 9.4% | 161% (inactive) | 161%
COc1ccc(S(=O)(=O)N(C)C[C@H]2Oc3ccc(NC(=O)C4CC4)cc3C(=O)N([C@H](C)CO)C[C@@H]2C)cc1 | 5.6% | 16.6% | 189% (inactive) | 102%
CCn1c(=O)cc(SCC(=O)N(C)Cc2ccccc2)c2ccccc21 | 24.8% | 14% | 193% (inactive) | 224%
COc1ccc(C2=CC(=O)C[C@H](c3ccc4c(c3)OCO4)C2)cn1 | 9.9% | 4.4% | 35.6% (active) | 132%
Cc1ccc(NC(=O)COC(=O)c2c(-c3ccccc3)noc2C)c(C)c1 | 5.6% | 14.4% | 137% (inactive) | 226%
CN(C)S(=O)(=O)c1cccc(-n2sc3ccccc3c2=O)c1 | 4.4% | 2.1% | 52.8% (active) | 173%
Cc1cc(F)ccc1S(=O)(=O)N1CCCOC1CNC(=O)C(=O)NC1CCCC1 (stereo unspecified) | 11.7% | 9.3% | 255% (inactive) | 451%
C[N+]1(C)CC2([N+](=O)[O-])CC=C(Oc3ccccc3)C([N+](=O)[O-])(C2)C1 (stereo unspecified) | 28.9% | 3.4% | 49.5% (active) | 485%
O=C(Nc1nnc(C2=COCCO2)o1)C1CCCCC1 | 47.3% | 23% | 200% (inactive) | 280%
Cc1cccc(NC(=O)C2CCN(S(=O)(=O)c3c(C)[nH]c(=O)[nH]c3=O)CC2)c1 | 9.4% | 12.6% | 434% (inactive) | 330%
COc1ccccc1CNC(=O)CN(Cc1ccc(Cl)cc1)S(C)(=O)=O | 25.3% | 7.2% | 127% (inactive) | 441%
O=C(COc1ccccc1)NNC(=O)c1ccc(Cl)cc1 | 27.8% | 8% | 220% (inactive) | 616%
O=C(c1c[nH]c2ccccc12)N1CCN(Cc2ccccc2)CC1 | 13.7% | 10.6% | 47.9% (inactive) | 181%
CC(=O)c1ccc(Nc2cc(C)nc3nc(C)nn23)cc1 | 10.4% | 19.9% | 90.9% (inactive) | 189%
COc1cccc(C(=O)O[C@@H]2[C@H](Cc3ccccc3)NS(=O)(=O)[C@H]3C[C@@H]4C=C[C@]23O4)c1 | 30% | 18.9% | 180% (inactive) | 197%
CCSc1ncnc2sc(C)c(C)c12 | 7.6% | 17.4% | 318% (inactive) | 354%
CN(CCCC(=O)N1CCN(c2ncccn2)CC1)S(=O)(=O)c1ccc(F)cc1 | 7% | 13.1% | 151% (inactive) | 122%

Structure (SMILES) | double positive events (at 7.7 µM) | double positive events [1] | percent response (vesicle binding) [1] | percent response (vesicle binding) (response, at 7.7 µM)
CC(C)(CNC(=O)c1cc2c(s1)CCCC2)N1CCOCC1 | 8% | 20.9% | 213% (inactive) | 164%
COc1ccc([C@H]2CC(=O)C=C(c3cccc(Cl)c3)C2)cc1 | 37.2% | 4.7% | 129% (inactive) | 315%
Cc1sc2ncnc(NCC(C)(C)N3CCOCC3)c2c1C | 6.4% | 1.9% | 49.2% (active) | 251%
O=C(N/N=C/c1cccc(OC(=O)c2ccccc2Cl)c1)c1cccnc1 | 25.8% | 10% | 87% (inactive) | 350%
COC(=O)c1ccc(OC(=O)CS(=O)c2ccccc2[N+](=O)[O-])cc1 (stereo unspecified) | 15% | 3.4% | 143% (inactive) | 395%
O=c1[nH]c(CN(CCc2ccccc2)S(=O)(=O)c2ccc(Cl)cc2)nc2ccccc12 | 9.5% | 16.7% | 208% (inactive) | 239%
CC(C)c1ccc(NC(=O)NCc2cccnc2)cc1 | 12% | 22.3% | 281% (inactive) | 415%
c1csc(-c2nc3ccccc3[nH]2)c1 | 38.6% | 18.6% | 255% (inactive) | 233%
CCOC(=O)C1CCN(C(=O)c2ccc(NC(=O)C3CCCO3)cc2)CC1 (stereo unspecified) | 27.3% | 1.9% | 21.8% (active) | –
COc1ccc(OC)c(C(c2nnnn2CCC(C)C)N2CCN(C(=O)c3ccco3)CC2)c1 (stereo unspecified) | 33.6% | 30.5% | 242% (inactive) | 208%
COc1ccc(S(=O)(=O)N2CCCC2C(=O)Nc2ccc(C(C)=O)cc2)cc1 (stereo unspecified) | 6.8% | 18.3% | 384% (inactive) | 406%
Cc1c(C(=O)NCCSCc2c(F)cccc2Cl)cnn1-c1ccc(Cl)cc1 | 19.9% | 1.6% | 26.4% (active) | 229%
COc1cc(C(C)=O)ccc1O | 24% | 6.3% | 114% (inactive) | 362%
CCCCNS(=O)(=O)c1ccc(OCC(=O)OC)cc1 | 14.8% | 20% | 106% (inactive) | 517%
O=C(CN1C(=O)C2CCCN2C(=O)c2ccccc21)Nc1ccccc1-n1cccc1 (stereo unspecified) | 5.8% | 12.2% | 354% (inactive) | 425%
COc1ccc(/C(O)=C2/C(=O)C(=O)N(Cc3cccnc3)C2c2ccco2)cc1OC (stereo unspecified) | 23.3% | 0.8% | 27% (active) | 360%
CC(C)(C)NC(=O)COc1ccc(CNCc2ccccn2)cc1 | 21.6% | 5.1% | 32.8% (active) | 227%
CCC(=O)NC(NC(=S)Nc1c(C)n(C)n(-c2ccccc2)c1=O)C(Cl)(Cl)Cl (stereo unspecified) | 16.1% | 13.9% | 129% (inactive) | 201%
Cc1cccc(NS(=O)(=O)c2ccc(Oc3ccccc3)cc2)n1 | 19.3% | 10.1% | 148% (inactive) | 86.6%
CCOc1ccccc1NC(=O)c1ccc(F)c(S(=O)(=O)N2CCC3(CC2)OCCO3)c1 | 16.8% | 14.7% | 94.2% (inactive) | 132%
O=C(c1ccccc1Cl)N1CCCC(c2nc3c(nnn3Cc3ccccc3)c(=O)[nH]2)C1 (stereo unspecified) | 9.2% | 17.6% | 132% (inactive) | 181%
